Experimental data taken from PubChem BioAssay AID778 (Sanford-Burnham Center for Chemical Genomics, 2007).
Among all 96,000 compounds or so, about 20,000 (21%) were called active. These entries were drawn from the full list. A number with no mark means an inactive call.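 The calls were made as follows: active = CYP2C19 inhibition above a set limit at 5 µM in the primary screen (cut at about 50% in these data); inactive = the rest.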

molecular target: Cytochrome P450 2C19 (Homo sapiens) (UniProt P33261); test: blockers of cytochrome P450 2C19 activity – biochemical, luminescence, ADME assay, primary screen (AID 778); settings: CYP2C19 Supersomes, luciferin-H EGE luminescence, 30 min; at 5 µM; hits give high values;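 also: plate controls were negative control wells for no effect and 2.5 mM tranylcypromine positive control for full effect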
Sequence (P33261 whole entry, looked up): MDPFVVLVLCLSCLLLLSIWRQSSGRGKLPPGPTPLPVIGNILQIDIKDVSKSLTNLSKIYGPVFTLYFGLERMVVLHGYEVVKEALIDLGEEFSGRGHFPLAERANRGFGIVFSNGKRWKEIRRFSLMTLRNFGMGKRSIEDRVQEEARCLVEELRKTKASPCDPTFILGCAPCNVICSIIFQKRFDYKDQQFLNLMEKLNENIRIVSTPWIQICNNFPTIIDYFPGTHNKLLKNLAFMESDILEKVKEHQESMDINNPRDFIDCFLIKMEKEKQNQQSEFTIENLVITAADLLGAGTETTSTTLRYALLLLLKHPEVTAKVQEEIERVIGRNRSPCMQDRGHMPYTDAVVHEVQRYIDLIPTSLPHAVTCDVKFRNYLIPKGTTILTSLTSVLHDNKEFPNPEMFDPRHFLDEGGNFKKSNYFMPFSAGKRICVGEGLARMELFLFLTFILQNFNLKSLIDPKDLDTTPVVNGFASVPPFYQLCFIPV

Row | Structure (SMILES) | inhibition
1 | CC1(C)Cc2c(C#N)c(SCc3nc4ccccc4[nH]3)nc(N3CCOCC3)c2CO1 | 80.5% (active)
2 | COc1ccccc1C(=O)n1nc(-c2ccccc2)nc1N | 74.3% (active)
3 | O=C(N/N=C/c1ccc(O)cc1)/C(=C/c1ccc([N+](=O)[O-])cc1)NC(=O)c1ccccc1 | 7.9%
4 | COc1cccc(C(=O)Nc2ccc(NC(=O)c3ccco3)cn2)c1 | 38.7%
5 | CCOC(=O)N1CCN(C(=O)c2cn(C)c3ccc(S(=O)(=O)N4CCCC4)cc3c2=O)CC1 | -12.6%
6 | COc1ccccc1N1CCN(C(=O)CN(Cc2ccc(Cl)cc2)S(C)(=O)=O)CC1 | 34%
7 | CC(C)COC(=O)C1C2C=CC3(CN(C(C)c4ccc(Br)cc4)C(=O)C13)O2 (stereo not drawn) | 31%
8 | COc1c(O)cccc1-c1nnn(CCC(=O)OCC(=O)c2ccccc2)n1 | 19.5%
9 | C=C(C)COc1ccc(-c2n[nH]c(C)c2-c2ccccc2OC)c(O)c1 | 43.5%
10 | NC(=O)C1(N2CCCCC2)CCN(C2CC(=O)N(Cc3ccc(N4CCCC4=O)cc3)C2=O)CC1 (stereo not drawn) | 22.1%
11 | CSc1nc2nc3c(c(=O)n2[nH]1)CCC3 | 4.1%
12 | O=C(NCc1ccc(Cl)cc1)c1cc2c(nc3sccn32)s1 | 14.8%
13 | O=C(Cn1nc(Cc2cccnc2)c2ccccc2c1=O)NCC1CCCO1 (stereo not drawn) | 16.7%
14 | COc1ccc(-c2nnn(Cc3nc(N)nc(N4CCCCC4)n3)n2)cc1 | 65.2% (active)
15 | Cc1nnc(SCC(=O)Nn2cnnc2)s1 | 4%
16 | C=CCn1c(N)c(S(=O)(=O)c2cccs2)c2nc3ccccc3nc21 | 80.5% (active)
17 | COC(=O)c1cc(NC(=O)CC2C(=O)NCCN2C(=O)c2ccc(F)cc2)cc(C(=O)OC)c1 (stereo not drawn) | 8.6%
18 | O=C(CSc1nnc(-c2cccs2)n1Cc1ccco1)c1ccc2c(c1)OCO2 | 51% (active)
19 | COc1nc(-c2ccc(Cl)cc2)ccc1-c1noc(-c2cccs2)n1 | 7%
20 | Cc1ccc(CC2CC(=O)N(c3ccc4c(c3)OCCO4)C2=O)cc1 (stereo not drawn) | 62.6% (active)
21 | COc1ccc2[nH]c3ccc(OC)cc3c2c1 | 29.9%
22 | CCOC(=O)c1c(C)nc(-c2ccccc2)nc1NC(=O)C(C)C | 37.3%
23 | Cc1[nH]n(-c2ccccc2)c(=O)c1CCOC(=O)c1ccc(C(F)(F)F)cc1 | 31.8%
24 | COc1ccccc1N(C)S(=O)(=O)c1ccc(C(=O)N2CCC(C(N)=O)CC2)cc1 | 8.7%

Row | Structure (SMILES) | inhibition
25 | CCC(=O)Nc1cccc(NC(=O)CSc2nnnn2C2CCCC2)c1 | 36.1%
26 | Cc1nc(C)c(-c2csc(NCCc3ccccc3)n2)s1 | 39.4%
27 | c1coc(-c2nc3nc4ccccc4n3nc2-c2ccco2)c1 | -23.4%
28 | CCCCn1ccnc1C(=O)c1cccc(S(=O)(=O)N2c3ccccc3CC2C)c1 (stereo not drawn) | 83.1% (active)
29 | COc1ccc(C(=O)Nc2ccc(CN3CCOCC3)cc2)cc1 | 16.2%
30 | COc1cc(-c2nnc(Cn3cc(C(F)(F)F)ccc3=O)o2)cc(OC)c1OC | 8.6%
31 | CCOc1ccc(S(=O)(=O)N2CCCCCC2)c2ccccc12 | 32.3%
32 | CCN1CCN(CCCCOc2ccccc2F)CC1 | 2.6%
33 | Cc1noc(C)c1C(=O)OCC(=O)/C=C1\N(C)c2ccccc2C1(C)C | 60.2% (active)
34 | COC(=O)c1ccc(S(=O)(=O)N2CCC(c3nc4ccccc4o3)CC2)cc1 | 8.7%
35 | Fc1ccc(-c2ccc(-c3nn4c(-c5ccco5)nnc4s3)o2)cc1 | 47.8%
36 | O=C(Oc1ccccc1)c1ccc2nccnc2c1 | 20.3%
37 | C=CCNC(=O)CCCC(=O)NCC=C | 0.1%
38 | COCc1cc(C)nc2sc3c(=O)n(-c4cccc5ccccc45)nnc3c12 | 24.5%
39 | CCCc1nc(-c2ccccc2O)n(-c2ccccc2)n1 | 34%
40 | CCCOc1ccc2c3c(c(=O)oc2c1OCCC)CCC3 | 49.9%
41 | Cc1cc(NC(=O)COn2nnc3ccccc32)no1 | 28.7%
42 | O=C1CCCC2=C1C(c1ccccc1)n1c(s/c(=C/c3cccc(F)c3)c1=O)=N2 (stereo not drawn) | 34.6%
43 | C=CCn1c(SCC(=O)c2ccc(Br)cc2)nnc1C(C)NC(=O)Cc1ccc(OC)cc1 (stereo not drawn) | 11.6%
44 | Cc1nnc(NCCO)c2ccccc12 | 7.5%
45 | O=C(NCc1cccnc1)c1cn(-c2ccccc2)nc1-c1cccs1 | 89.6% (active)
46 | O=C(Nc1ccc(N2CCN(C(=O)c3ccccc3)CC2)c(Cl)c1)c1cccnc1 | 22.7%
47 | CCCc1nnc(NC(=O)CN2C(=O)c3ccccc3S2(=O)=O)s1 | -6.6%
48 | Cc1noc(C)c1COC(=O)Cn1c(C)nc2ccccc21 | 17.3%
